# Laboratory results published in PubChem BioAssay (Tox21).
# Where “and” joins values, the source holds several entries; their conditions need not be identical. Equal values may be shown once. Records with an inconclusive call do not appear. A call without a number means that no potency is given here. A structure can be active in one record and inactive in another. Calls of active or inactive are those of the source. Unless noted, calls come from the whole dose curve; as a rule, active = well fitted curve in the direction sought with a large enough effect in the repeat runs; inconclusive = weak or mixed curves; inactive = no such curve, though single readings can be large; an effect the other way counts as inactive or inconclusive.
# Experiments:
# [1] = target: Retinoic acid receptor RXR-alpha (Homo sapiens) (UniProt P19793); assay: qHTS assay to identify small molecule agonists of the RXR signaling pathway (AID 1159527; calls by dose curve; note: nearly all actives have a fitted effect of over 35% in size; note: potency is the fitted concentration of half-maximal effect)
# Method in brief: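 Fluorescence ratio readout (460 vs 530 nm) from GeneBLAzer RXR-alpha HEK 293T cells after 16 hr compound treatment; cells seeded 5 hr beforehand in low-serum, charcoal-stripped medium.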
# [2] = qHTS assay to identify small molecule agonists of the RXR signaling pathway - cell viability counter screen (AID 1159529); note: nearly all actives have a fitted effect of over 50% in size; note: potency is the fitted concentration of half-maximal effect
# Method in brief: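 Viability read-out for the RXR-alpha agonist qHTS: luminescent CellTiter-Glo signal after 30 min at RT. HEK 293T bla reporter cells, 2% charcoal-stripped FBS, 16 hr compound incubation; tetraoctyl ammonium bromide as cytotoxic control.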
# [3] = qHTS assay to identify small molecule antagonists of the retinoid acid receptor (RAR) signaling pathway - cell viability counter screen (AID 1159551); note: nearly all actives have a fitted effect of over 35% in size
# Method in brief: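 Luminescent ATP quantitation (CellTiter-Glo) gave cell viability in C3RL4 cells exposed to test chemicals for 6 h at 37 C alongside 1 uM final retinol.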
# [4] = qHTS assay to identify small molecule antagonists of the retinoic acid receptor (RAR) signaling pathway (AID 1159552; note: nearly all actives have a fitted effect of over 50% in size)
# Method in brief: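 Using a RARE-driven luciferase construct in C3RL4 cells, retinol at 1 uM final provided the agonist stimulus while compounds were co-applied. After 6 hours at 37 C, luminescence was recorded to flag inhibitors of retinol signaling.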
# [5] = qHTS assay to identify small molecule agonists of the retinoic acid receptor (RAR) signaling pathway (AID 1159553); conditions: C3RL4 RARE luciferase reporter, agonist, 6 h; activation: at 73.3 µM (top of the series) unless noted; note: potency is the fitted concentration of half-maximal effect
# Method in brief: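 Luminescence from a RARE-driven luciferase reporter in C3RL4 cells served as the read-out, measured after 30 min with detection reagent at room temperature. Compounds in DMSO were applied for 6 hr at 37 C following overnight seeding.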
# Sequence of Retinoic acid receptor RXR-alpha (Homo sapiens) (P19793 whole entry, looked up): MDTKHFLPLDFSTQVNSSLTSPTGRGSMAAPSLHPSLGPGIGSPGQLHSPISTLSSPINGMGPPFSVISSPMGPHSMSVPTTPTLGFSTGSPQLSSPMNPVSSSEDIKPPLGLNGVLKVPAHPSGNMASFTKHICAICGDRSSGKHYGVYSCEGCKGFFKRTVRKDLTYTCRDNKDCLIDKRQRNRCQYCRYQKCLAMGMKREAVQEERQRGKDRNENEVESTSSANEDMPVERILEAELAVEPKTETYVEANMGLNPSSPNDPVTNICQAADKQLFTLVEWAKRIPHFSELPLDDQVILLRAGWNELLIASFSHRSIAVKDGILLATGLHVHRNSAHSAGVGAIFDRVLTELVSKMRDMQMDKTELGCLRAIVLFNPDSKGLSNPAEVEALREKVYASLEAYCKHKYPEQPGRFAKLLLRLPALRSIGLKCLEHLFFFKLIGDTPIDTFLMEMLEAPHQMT
Structure (SMILES),Potency [1],Potency [2],Potency [3],Potency [4],Potency [5]
CCCCCc1cc(O)cc(O)c1,inactive,inactive,inactive,,
CCCCN(CC)c1c([N+](=O)[O-])cc(C(F)(F)F)cc1[N+](=O)[O-],inactive,inactive,inactive,inactive,inactive
C=C(C)C(=O)OCC1CO1 (stereo unspecified),inactive,inactive,inactive,inactive,inactive
Nc1c(Cl)cc([N+](=O)[O-])cc1Cl,inactive,inactive,inactive,inactive,inactive
NC(=S)Nc1ccccc1,inactive,25 µM (active) and inactive,inactive,inactive,inactive
c1nc[nH]n1,inactive,inactive,inactive,,
c1ccc(P(c2ccccc2)c2ccccc2)cc1,inactive,inactive,inactive,,
Nc1ccc(Cl)c(Cl)c1,inactive,inactive,inactive,,
Oc1ccc(-c2ccccc2)cc1,5.42 µM (active) and inactive,inactive,inactive,inactive,
c1ccc(NNc2ccccc2)cc1,inactive,inactive,inactive,inactive,
CN(C)C(=O)Nc1ccc(Cl)cc1,inactive,inactive,inactive,,
COC(=O)c1sccc1S(=O)(=O)NC(=O)Nc1nc(C)nc(OC)n1,inactive,inactive,inactive,inactive,inactive
Cc1ccc2c(c1N)C(=O)c1ccccc1C2=O,inactive,inactive,inactive,inactive,1.7 µM (active) and 1.93 µM (active)
CNC(=O)Oc1cccc2c1OC(C)(C)O2,inactive,inactive,inactive,,
C=CCc1ccc2c(c1)OCO2,inactive,inactive,inactive,inactive,inactive
COc1ccc(C=O)cc1,inactive,inactive,inactive,,
CCC(C)(c1ccc(O)cc1)c1ccc(O)cc1,inactive,inactive,inactive,,
CC(O)CCO (stereo unspecified),inactive,inactive,inactive,inactive,inactive
CC(C)(C)c1ccccc1O,inactive,inactive,inactive,,
CC(C)C(=O)OCC(C)(C)C(OC(=O)C(C)C)C(C)C (stereo unspecified),inactive,inactive,inactive,inactive,inactive
C=CCN(CC=C)C(=O)C(Cl)Cl,inactive,inactive,inactive,,
CCC(C)c1ccc(O)cc1 (stereo unspecified),inactive,inactive,inactive,,

Structure (SMILES),Potency [1],Potency [2],Potency [3],Potency [4],Potency [5]
N#Cc1cc(Br)c(O)c(Br)c1,inactive,11 µM (active) and 13.3 µM (active),inactive,inactive,inactive
CCN(CC)C(=O)SCc1ccc(Cl)cc1,inactive,inactive,inactive,inactive,
O=[N+]([O-])c1cccc2ccccc12,inactive,inactive,inactive,inactive,inactive
Clc1nc(Cl)nc(Cl)n1,inactive,inactive,inactive,,
Oc1cc(Cl)c(Cl)cc1Cl,inactive,inactive,inactive,,
COP(=O)(OC)OC,inactive,inactive,inactive,,
C=CC(=O)OCCO,inactive,inactive,inactive,,
CCC(C)(C)c1ccc(O)cc1,inactive,inactive,inactive,,
N#CC(Br)Br,inactive,inactive,inactive,inactive,inactive
O=C(NC(=O)c1c(F)cccc1F)Nc1ccc(Cl)cc1,inactive,inactive,inactive,inactive,
CCCCC(CC)COC(=O)Cl (stereo unspecified),inactive,inactive,inactive,inactive,inactive
O=Cc1ccco1,inactive,inactive,inactive,inactive,inactive
C=CCc1ccc(OC)cc1,inactive,inactive,inactive,,
CC(C)(c1cc(Cl)c(O)c(Cl)c1)c1cc(Cl)c(O)c(Cl)c1,inactive,inactive,inactive,,
O=C(O)C(F)(F)C(F)(F)C(F)(F)C(F)(F)C(F)(F)C(F)(F)C(F)(F)F,inactive,inactive,inactive,,
CCCCN(CCCC)N=O,inactive,inactive,inactive,,
CCCCNC(=O)n1c(NC(=O)OC)nc2ccccc21,inactive,inactive,inactive,inactive,13.6 µM (active)
CC(C)NC(C)C,inactive,inactive,inactive,inactive,inactive
ClC1C(Cl)C(Cl)C(Cl)C(Cl)C1Cl (stereo unspecified),inactive,inactive and 43.6 µM (active),inactive,inactive,inactive
CCCCCCCCCCCOC(=O)c1ccccc1C(=O)OCCCCCCCCCCC,inactive,inactive,inactive,inactive,inactive
N#CCCCl,inactive,inactive,inactive,inactive,inactive
